Screening results deposited in PubChem by National Center for Advancing Translational Sciences (NCATS).
Rows were chosen to be rich in hits. Some 1.8% of all compounds tested hit in one or more screens of this group.
TCR activator: Activators of T cell receptors: qHTS campaign. Potency, µM (series often up to 9.22 µM), usual class: activators. 330,000 tested, under 10 active. primary human leukocytes, anti-CD3, IL-2 HTRF, 48 h
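48 hr co-incubation of compounds, a-CD3 beads and primary human leukocytes; IL-2 quantified homogeneously by HTRF with anti-IL-2 K and d2 conjugates.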
Mito fusion yeast: qHTS Assay for Small Molecule Inhibitors of Mitochondrial Division or Activators of Mitochondrial Fusion; S. cerevisiae fusion-defective mutant growth rescue, CellTiterGlo 48 h; 320,000 compounds, 0.23% hits; AID 485298, 2010; Potency, µM (series often up to 46.1 µM), hits mostly activators; note: nearly all actives have a fitted effect of over 45% in size
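S. cerevisiae fusion-defective temperature-sensitive mutants (e.g. fzo1-1, mgm1-5) grown 48 h at 37C in YPEG (ethanol/glycerol non-fermentable) medium with 23 nl compound per well; growth rescue read as CellTiterGlo luminescence.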
ClpP mod: qHTS Assay for Activators of ClpP; ATP-dependent Clp protease proteolytic subunit (Bacillus subtilis (strain 168)), P80244; purified B. subtilis ClpP, FRET peptide cleavage, 20 min; Potency, µM (top dose mostly 57.5 µM); 340,000 compounds, 1.9% hits; AID 651965, 2013; active = well fitted falling curve with a large enough effect; inconclusive = small, poorly fitted or top-dose-only effect; inactive = no such curve, though single readings can be large or run the other way; note: the source files actives as falling curves though it sought activators and does not explain the sign; nearly all actives have a fitted effect of over 65% in size
Target sequence (P80244 whole entry, looked up): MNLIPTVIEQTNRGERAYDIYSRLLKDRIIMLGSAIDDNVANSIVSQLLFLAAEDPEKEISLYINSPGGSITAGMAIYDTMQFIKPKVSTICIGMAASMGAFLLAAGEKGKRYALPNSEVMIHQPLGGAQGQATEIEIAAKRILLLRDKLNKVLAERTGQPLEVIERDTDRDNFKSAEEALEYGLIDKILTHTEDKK
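Buffer: 100 mM Tris/HCl pH8, 100 mM KCl, 0.05% low protease BSA, 2.5% glycerol, 0.01% Tween-20. ClpP 10 microg/mL final; 20 min RT; delta FRET normalized to ADEP and DMSO controls.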
Glioma ERSR ind: qHTS for Inducers of the Endoplasmic Reticulum Stress Response (ERSR) in Human Glioma: qHTS; U87-MG GRP78 promoter luciferase reporter, 16 h; Potency, µM, most hits filed as activators; 420,000 compounds, 0.02% hits; AID 602332, 2012; note: series mostly up to about 76 µM; nearly all actives have a fitted effect of over 35% in size
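Stably transfected U87-MG glioma cells carrying a GRP78-based luciferase sensor; 16 h compound incubation. Luminescence end-point read 10 min after Bright-Glo addition at room temperature.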
AT treatment: qHTS Assay for Identifying a Potential Treatment of Ataxia-Telangiectasia | AID 485349, 2010 | 320,000 compounds, 0.19% hits | F2112 A-T fibroblasts, KAP-1 phosphorylation AlphaLISA; neocarzinostatin DNA damage 30 min before lysis | Potency, µM (doses to about 57.5 µM), hits mostly activators; note: nearly all actives have a fitted effect of over 45% in size
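ATM-like activity read as KAP-1 phosphorylation via AlphaLISA donor/acceptor antibody pairs after lysis and 6 hr at 25C. Cells were ATM-null patient fibroblasts (F2112, hTERT), dosed 60 min, then exposed to the DSB inducer NCS for 30 min.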
MBNL1-CUG inh: qHTS Assay for Inhibitors of MBNL1-poly(CUG) RNA binding; Potency, µM (doses to about 57.5 µM), usual class: inhibitors; TR-FRET MBNL1-His/biotin-(CUG)12 binding, 665/545 ratio; 280,000 compounds, 0.036% hits; active = well fitted inhibition curve with a large enough effect in the signal ratio, with a control signal flat, not every such curve was filed as active; inconclusive = small, poorly fitted or top-dose-only effect, or effect the other way, or a change in a side signal; inactive = no such curve, though single readings can be large or run the other way; the % refers to the signal ratio
Target sequence (Q9NR56 whole entry, looked up): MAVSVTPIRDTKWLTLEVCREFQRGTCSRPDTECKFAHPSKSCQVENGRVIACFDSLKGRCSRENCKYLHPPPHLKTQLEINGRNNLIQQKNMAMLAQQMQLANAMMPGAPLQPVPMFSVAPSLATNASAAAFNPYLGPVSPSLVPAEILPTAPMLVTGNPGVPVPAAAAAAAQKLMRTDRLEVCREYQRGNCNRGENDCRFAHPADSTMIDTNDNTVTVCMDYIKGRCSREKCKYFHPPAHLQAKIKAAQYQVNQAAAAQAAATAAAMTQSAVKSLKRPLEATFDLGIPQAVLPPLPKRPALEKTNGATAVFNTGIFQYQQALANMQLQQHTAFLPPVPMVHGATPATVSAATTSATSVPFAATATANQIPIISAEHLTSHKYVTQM
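Inhibition of protein-RNA binding appears as loss of TR-FRET between terbium anti-His antibody on MBNL1-His and streptavidin-XL665 on biotin-(CUG)12. Activity is normalized to buffer-only and uninhibited-complex controls.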
Hits are given with their value; 0 = inactive; ? = inconclusive; - = no result shown. Unless noted, calls come from the whole dose curve; as a rule, active = well fitted curve in the direction sought with a large enough effect; inconclusive = small, poorly fitted or top-dose-only effect, or another doubt; inactive = no such curve, though single readings can be large; an effect the other way counts as inactive or inconclusive.

SMILES	TCR activator	Mito fusion yeast	ClpP mod	Glioma ERSR ind	AT treatment	MBNL1-CUG inh
Cc1c(C(=O)NCCCN2CCOCC2)sc2nc(-c3ccc(F)cc3)cn12	0	0	0	0	0	?
Cc1ccc2c(c1)CN(CCNC(=O)C(C)Oc1ccccc1)CC(C)O2 (configuration not stated)	-	-	-	0	-	-
Cc1cc(=O)oc2cc(OC(C)C(=O)N3CCOCC3)ccc12 (configuration not stated)	0	0	14.1µM	0	0	0
COc1ccccc1C1(O)CCN(CCCn2c3ccccc3c3ccccc32)CC1	-	-	-	0	-	-
COc1cc(-c2cnc3ccccc3c2)cc2c1OCCN(C(=O)CCn1nc(C)cc1C)C2	-	-	-	0	-	-
O=C(c1cc(C2CC2)nn1-c1ccccc1)N1CCN(Cc2ccc(Cl)cc2)CC1	0	20µM	0	0	0	-
Cc1ncc2c(c1CNC(=O)c1cncs1)CCN(C(=O)c1cccc(-c3cccc(F)c3)c1)C2	-	-	-	0	-	-
COc1ccc(-c2oc3cccnc3c2/C=C/c2ccc(OC)c(OC)c2)cc1	0	0	0	0	28µM	0
O=C(O)CC(C(=O)O)c1cn(Cc2ccccc2)c2ccccc12 (configuration not stated)	0	0	28µM	0	0	0
C#C[C@]1(OC(C)=O)CC[C@H]2[C@@H]3CCC4=C/C(=N/O)CC[C@@H]4[C@H]3CC[C@@]21CC	-	-	-	0	-	-
O=C(NCC1CCCO1)c1cc(-c2ccccc2)nc2ccc(Br)cc12 (configuration not stated)	0	0	0	0	0	0
NC(CC(=O)Nc1ccc(Oc2cc(F)c(F)cc2Br)cc1)C(=O)O (configuration not stated)	-	-	-	0	-	-
COc1ccc(/C=C/C(=O)OCC(=O)c2c(N)n(C)c(=O)n(C)c2=O)cc1	0	0	0	0	0	?
CC[C@H](c1ccccc1)c1noc(CCN(CC)CC)n1	-	-	-	0	-	-
O=C(Nc1ccc2oc(-c3cccc4ccccc34)nc2c1)c1ncn[nH]1	0	0	31.6µM	0	0	0
CC(C)CN(Cc1c(O)ccc2c3c(c(=O)oc12)CCC3)CC(C)C	0	0	13µM	0	0	0
CCOC(=O)N1CCN(C(=O)c2cccn3c(=O)c4sccc4nc23)CC1	0	0	25µM	0	0	0
COc1ccc2oc(-c3ccccc3)c(C(=O)N3CCOCC3)c2c1	0	0	28.2µM	0	0	0
CCc1nn2c(=O)cc(COC(=O)c3cccc(NC(=O)CCc4ccccc4)c3)nc2s1	-	-	31.6µM	0	-	-
CC(=O)Nc1ccccc1-c1nc(CNC(=O)c2ccc(-c3ccccc3F)cc2)c(C)o1	-	-	-	0	-	-
O=C1c2cccc3c(O)ccc(c23)C(=O)N1Cc1ccccc1	0	17.8µM	0	0	0	0
CCOC(=O)CN[C@@H](C(=O)N1CC[C@H]1C(=O)NCc1ccc(/C(N)=N/O)cc1)C1CCCCC1	-	-	-	0	-	-
O=C1CC2(CCN(C(=O)c3ccccc3Br)CC2)Oc2ccccc21	0	0	28µM	0	0	-
CCCCC/C=C\C/C=C\C/C=C\C/C=C\CCCC(=O)C(F)(F)F	-	-	-	0	-	-
O=C(O)CCn1cc(/C=C2/NC(=S)N(c3ccccc3)C2=O)c(-c2ccccc2)n1	0	0	13µM	0	0	?
SMILES	TCR activator	Mito fusion yeast	ClpP mod	Glioma ERSR ind	AT treatment	MBNL1-CUG inh
O=C(NCCO)c1cccc(-c2cnc3c(Nc4cccc(OC(F)(F)C(F)F)c4)nccn23)c1	-	-	0	0	-	-
CCc1ccccc1NC(=O)c1sc2nc(C)cc(C)c2c1N	0	0	31.6µM	0	0	0
Cc1ccccc1NCC(=O)N=Nc1c(O)[nH]c2ccc([N+](=O)[O-])cc12	0	0	0	0	0	-
Nc1ncnc2c1c(-c1ccc(Oc3ccccc3)cc1)cn2C1CCCC1	0	?	28.2µM	0	0	-
COc1cccc(CNC(=O)c2c(OC)cc(=O)n3c2CCN(C(=O)c2ccc(C)nc2)CC3)c1	-	-	-	0	-	-
CCc1noc(C)c1C(=O)N1CCOc2ccc(CN3CCCC(C(=O)c4cccnc4)C3)cc2C1 (configuration not stated)	-	-	-	0	-	-
Nc1ccc(C(=O)OCc2nc3ccccc3[nH]2)cc1	0	0	0	0	0	0
Cc1[nH]c2c(F)cccc2c1CC(=O)NCCN1Cc2ccccc2OC(C)C1 (configuration not stated)	-	-	-	0	-	-
COC1CCCCC1NS(=O)(=O)c1ccccc1 (configuration not stated)	0	0	28µM	0	0	0
Cc1ccccc1-c1ccc(CN2CCc3nnc(CNC(=O)c4ccccn4)n3CC2)cc1	-	-	-	0	-	-
CCN(CC)C(=O)c1c([N+](=O)[O-])c(C(C)(C)C)nn1C	0	0	25µM	0	0	0
CCOC(=O)c1c(NC(=O)CSc2nnc3ccccn23)sc2c1CCC2	0	0	0	0	0	0
N#Cc1nc(-c2ccc(Cl)cc2)oc1NCc1ccco1	0	0	11.2µM	0	0	0
COc1ccc(C2c3ccc4ccccc4c3Oc3ncn(CCO)c(=N)c32)cc1OC (configuration not stated)	0	0	0	0	0	0
Cc1ccc2nc(-c3ccc(-c4cccc(Cl)c4)cc3)c(NCc3ccccc3)n2c1	0	0	0	0	25.1µM	-
O=C(CSc1ccc(C(F)(F)F)cc1[N+](=O)[O-])Nc1ccc2ccccc2c1	0	0	28µM	0	0	0
COC(=O)N1C(=O)[C@](CC(C)C)(c2ccccc2)N1C(=O)OC	0	0	0	0	0	0
CC(C)[C@@H]1CC[C@@H](C)C[C@@H]1P(=O)(c1ccccc1)c1ccccc1	-	?	-	0	-	-
